In PubChem BioAssay (Tox21) one finds Potency data, which are given here for 40 compounds.

Where “and” joins values, the source holds several entries; their conditions need not be identical. Identical values can stand only once. Results filed as inconclusive are left out. Where a call stands in place of a potency, no number is given. Calls of active or inactive are those of the source. The call rests on the fitted dose curve; in most records, active means well fitted inhibition curve with a large enough effect in the repeat runs; inconclusive means weak or mixed curves; inactive means flat fitted curve, though single readings scatter.
Potency means the concentration at half of the fitted maximal effect.

The target in the assay is Voltage-gated inwardly rectifying potassium channel KCNH2 (Homo sapiens) (UniProt Q12809). Briefly: Human Ether-a-go-go-Related Gene (hERG) channel small molecule antagonists: fluorescence cell-based qHTS assay (AID 1671200). Further: nearly all actives have a fitted effect of over 50% in size. To be noted: hERG-U2OS cells, FluxOR thallium flux fluorescence; series mostly up to 76.8 µM. From the text: National Center for Advancing Translational Sciences [NCATS]
Chain of Voltage-gated inwardly rectifying potassium channel KCNH2 (Homo sapiens) (Q12809 whole entry, looked up): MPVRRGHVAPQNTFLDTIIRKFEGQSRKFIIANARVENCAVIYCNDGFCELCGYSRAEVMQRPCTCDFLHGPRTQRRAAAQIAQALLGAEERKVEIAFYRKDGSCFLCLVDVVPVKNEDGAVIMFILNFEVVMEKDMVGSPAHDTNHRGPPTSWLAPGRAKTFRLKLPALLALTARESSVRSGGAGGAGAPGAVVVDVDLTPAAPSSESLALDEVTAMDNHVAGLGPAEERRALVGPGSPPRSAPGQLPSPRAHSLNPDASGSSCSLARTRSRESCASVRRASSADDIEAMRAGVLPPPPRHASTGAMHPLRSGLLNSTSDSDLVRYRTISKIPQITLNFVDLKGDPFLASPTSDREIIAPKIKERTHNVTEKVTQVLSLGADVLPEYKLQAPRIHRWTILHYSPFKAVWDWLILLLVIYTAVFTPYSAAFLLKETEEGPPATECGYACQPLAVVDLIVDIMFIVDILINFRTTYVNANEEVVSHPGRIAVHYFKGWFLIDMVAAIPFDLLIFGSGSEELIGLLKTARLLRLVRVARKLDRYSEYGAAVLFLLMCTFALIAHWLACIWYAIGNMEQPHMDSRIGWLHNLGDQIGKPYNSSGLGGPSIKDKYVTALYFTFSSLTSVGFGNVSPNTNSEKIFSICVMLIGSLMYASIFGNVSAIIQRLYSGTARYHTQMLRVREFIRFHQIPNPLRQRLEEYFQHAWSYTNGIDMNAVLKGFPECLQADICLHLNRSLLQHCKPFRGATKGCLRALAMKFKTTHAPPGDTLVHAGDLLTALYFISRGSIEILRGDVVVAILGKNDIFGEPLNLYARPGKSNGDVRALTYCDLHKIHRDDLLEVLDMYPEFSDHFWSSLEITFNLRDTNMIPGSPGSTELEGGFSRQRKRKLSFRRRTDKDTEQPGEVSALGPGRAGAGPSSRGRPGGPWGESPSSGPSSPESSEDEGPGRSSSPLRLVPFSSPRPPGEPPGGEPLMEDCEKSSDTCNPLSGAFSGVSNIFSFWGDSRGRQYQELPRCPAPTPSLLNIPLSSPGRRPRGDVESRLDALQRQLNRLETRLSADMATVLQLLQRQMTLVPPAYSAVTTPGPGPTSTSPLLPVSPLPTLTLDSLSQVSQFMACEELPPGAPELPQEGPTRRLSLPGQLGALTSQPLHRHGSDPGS
U.S. Environmental Protection Agency [EPA]
National Institutes of Environmental Health Sciences [NIEHS]
National Toxicology Program [NTP]
U.S. Food and Drug Administration [FDA]
Mutations in the hERG channel cause Long QT (LQT) syndrome. LQT syndrome is a cardiac disorder which can cause ventricle arrhythmia and sudden death. Additionally, compounds which block the hERG channel can cause acquired LQT syndrome. Several FDA approved drugs have been removed from the market due to their hERG blocking activity. A cell-based hERG channel inhibition assay can be used to screen chemical compounds that inhibit hERG channel. This assay measures hERG channel activity using thallium ions as surrogate ions to measure potassium into the cells.
Tox21 Assay Protocol Summary:
hERG-U2OS cells were resuspended in culture medium and dispensed into 1536-well, black wall/clear-bottom plates at 1000cells/well/3uL using a Multidrop Combi dispenser (Thermo Fisher, Waltham, MA). After plates were incubated at 37 C overnight, 3 uL of Loading Buffer provided by FluxOR II Potassium Ion Channel Assay kit (Thermo, Carlsbad, CA) was added to each well. The assay plates were then incubated at room temperature in the dark for 1h. […] After the assay plates were incubated at room temperature for 10 min, 1 uL of Stimulus Buffer provided by FluxOR II Potassium Ion Channel Assay kit was added into each well and fluorescence intensity (480nm excitation/540nm emission) was continuously measured for 2 min at 1 second intervals using a Functional Drug Screening System (FDSS) 7000EX kinetic plate reader (Hamamatsu, Japan).
`CCCCCCOCCOCCO`: the Potency result was “inactive”.

In the case of `ClC/C=C/CCl`, the Potency result was “inactive”. Take `CC1(C)C(C=C(Cl)Cl)C1C(=O)OCc1cccc(Oc2ccccc2)c1` (stereo not given): the Potency entry was “inactive”. In the case of `Cc1ccc(C(C)(C)C)c(O)c1` it was “inactive”; in that of `Nc1cc(Cl)c(N)c(Cl)c1`, “inactive”; in that of `Nc1cc([N+](=O)[O-])ccc1C(=O)O`, “inactive”. The same measure for `O=C(O)c1cc(=O)[nH]c(=O)[nH]1`: “inactive”. The same measure for `CCCCCC=O`: “inactive”. On to `CN(C)C`, for which the Potency entry is “inactive”. Regarding `C=C[C@@]1(C)CC(=O)[C@]2(O)[C@@]3(C)[C@@H](O)CCC(C)(C)[C@@H]3[C@H](O)[C@H](OC(C)=O)[C@@]2(C)O1`, the Potency entry is “inactive”. `CN(Cc1cnc2nc(N)nc(N)c2n1)c1ccc(C(=O)N[C@@H](CCC(=O)O)C(=O)O)cc1`: the Potency entry is “inactive”. For the compound `CCO[Si](CCCNC(N)=O)(OCC)OCC`, the Potency result is “inactive”. The same measure for `C=C1C[C@H]2[C@@H]3C=C(C)C4=CC(=O)CC[C@]4(C)[C@H]3CC[C@]2(C)[C@@]1(OC(C)=O)C(C)=O`: “inactive”. In the case of `IC(I)I` it was “inactive”; in that of `CC/C=C\C/C=C\C/C=C\CCCCCCCC(=O)O`, “inactive”. For `CC(C)(Oc1ccc(Cl)cc1)C(=O)O`, the Potency result is “inactive”. Take `FC(F)(F)C(Cl)Br` (stereo not given): the Potency entry is “inactive”.

Take `C=CC(C)(O)CCC=C(C)C` (stereo not given): the Potency result is “inactive”. The same measure for `Cc1ccc(C(C)(C)C)cc1`: “inactive”.

In the case of `Nc1ccc(N)c(Cl)c1`, the Potency entry is “inactive”.

Consider `O=[Se](O)O`, for which the Potency entry was “inactive”. In the case of `CCC/C=C/C=O`, the Potency entry was “inactive”. Turning to `OCCNCCO`, the Potency result was “inactive”.

`C=CCNCC=C`: the Potency entry was “inactive”. `C=CC(=O)OCCCC`: the Potency result is “inactive”. With `O=C(O)c1ccc(O)cc1`, the Potency entry was “inactive”. Consider `O=C1CCc2ccccc2O1`, for which the Potency result was “inactive”.

As for `Cc1ccc([N+](=O)[O-])c(C)c1`, the Potency entry is “inactive”. The same measure for `CC(C)(C)c1cccc(C(C)(C)C)c1O`: 24 µM (active); for `CC1(C)NC(=O)N(c2ccc([N+](=O)[O-])c(C(F)(F)F)c2)C1=O`: “inactive”. The same measure for `C[C@]12C=CC(=O)C=C1CC[C@H]1[C@@H]3C[C@@H](O)[C@](O)(C(=O)CO)[C@@]3(C)C[C@H](O)[C@@]12F`: “inactive”; for `OC[C@@H](O)[C@@H](O[C@@H]1O[C@H](CO)[C@H](O)[C@H](O)[C@H]1O)[C@H](O)[C@@H](O)CO`: “inactive”. For the compound `Oc1ccc(C(c2ccc(O)cc2)C(Cl)(Cl)Cl)cc1`, the Potency entry was “inactive”. The same measure for `COc1cc([C@H]2Oc3cc([C@H]4Oc5cc(O)cc(O)c5C(=O)[C@@H]4O)ccc3O[C@@H]2CO)ccc1O`: “inactive”; for `CCOC(=O)C(C)Oc1ccc(Oc2cnc3cc(Cl)ccc3n2)cc1` (stereo not given): 15.9 µM (active) and 18.3 µM (active); for `CC(C)[C@@H]1CC[C@@H](C)CC1=O`: “inactive”. Turning to `C=CN1CCCC1=O`, the Potency entry is “inactive”.

`COC(=O)c1ccc(C)cc1`: the Potency result is “inactive”. Take `CC(=O)[C@H]1CC[C@H]2[C@@H]3CC=C4C[C@@H](O)CC[C@]4(C)[C@H]3CC[C@]12C`: the Potency result is “inactive”. The same measure for `CCCCCCCCCCC(CO)CCCCCCCC` (stereo not given): “inactive”.
